BAZ2B inh: blocks human BAZ2B. AlphaScreen BAZ2B-H3K14Ac peptide displacement. Potency, µM (highest dose often 114 µM), most hits filed as inhibitors. actives 4.4% (n = 360,000); note: nearly all actives have a fitted effect of over 60% in size
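Protein-peptide AlphaScreen: BAZ2B 50 nM, b-H3K14Ac 50 nM, 1x PBS pH 7.4 + 0.01% Tween-20. Preincubation 30 min RT; cpd 30 min RT (top 110 uM); beads 20 min RT, light-protected.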
CtBP-E1A inh: CtBP/E1A binding inhibition | AlphaScreen GST-E1A/His-CtBP binding, 1536-well; stronger effect = lower value | activity change, % (concentration not given with the values) | actives 0.49% (n = 340,000) | AID 651724; in the data active = activity change below about -65%; inconclusive = mostly about -30% to -63%
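In 5 uL wells, 23 nL compound meets equimolar GST-E1A and His-CtBP (5X stock 125 nM each) for 2 h, 37 °C. Beads (5X, 50 ug/mL) then 1 h, 37 °C, dark.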
HP1b binding inh: blocks HP1-beta chromodomain binding to methylated histone tails; P83916; actives 0.56% (n = 390,000); Potency, µM (doses to about 114 µM), most hits filed as inhibitors; AlphaScreen HP1-beta / biotin-H3K9me3 peptide binding; note: nearly all actives have a fitted effect of over 70% in size
Target sequence (P83916 whole entry, looked up): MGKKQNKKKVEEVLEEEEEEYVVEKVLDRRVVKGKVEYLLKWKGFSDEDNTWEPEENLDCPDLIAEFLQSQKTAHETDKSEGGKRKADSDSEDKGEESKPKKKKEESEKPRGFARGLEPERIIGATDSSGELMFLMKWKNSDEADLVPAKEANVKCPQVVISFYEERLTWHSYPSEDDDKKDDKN
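Compound inhibition of the preformed complex between 50 nM HP1-beta and 50 nM biotinylated H3K9me3 peptide was read by AlphaScreen. Buffer was PBS pH 7.4 with 0.01% Tween-20. Incubations ran 30 min at room temperature, with 10 ug/mL donor/acceptor beads.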
JMJD2A Tudor inh: JMJD2A Tudor domain (human) inhibition; O75164; AlphaScreen JMJD2A-Tudor / H3K4me3 peptide binding; Potency, µM (series often up to 114 µM), usual class: inhibitors; actives 4.4% (n = 390,000); AID 504339; note: nearly all actives have a fitted effect of over 50% in size
G9a inh: blocks human histone lysine methyltransferase G9a. G9a H3K9 monomethylation, AlphaScreen, 2 h. actives 8.8% (n = 350,000). Q96KQ7. Potency, µM (titrated, usually from 102 µM), hits mostly inhibitors. AID 504332; note: nearly all actives have a fitted effect of over 75% in size
Target sequence (Q96KQ7 913-1193 limits assumed): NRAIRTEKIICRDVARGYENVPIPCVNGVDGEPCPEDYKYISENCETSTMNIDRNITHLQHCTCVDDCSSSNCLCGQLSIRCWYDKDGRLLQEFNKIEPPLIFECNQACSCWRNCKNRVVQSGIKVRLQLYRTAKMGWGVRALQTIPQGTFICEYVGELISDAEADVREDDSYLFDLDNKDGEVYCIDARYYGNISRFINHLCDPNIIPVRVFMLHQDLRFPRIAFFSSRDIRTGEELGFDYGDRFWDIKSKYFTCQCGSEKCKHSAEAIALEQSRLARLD
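AlphaScreen read-out: biotin-H3K9 peptide (500 nM) methylation by 20 nM enzyme with 20 uM SAM, 2 h at room temperature after 15 min compound preincubation; anti-monomethyl H3K9 antibody plus donor/acceptor beads, 10 min dark.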
Six1-Eya2 inh: Six1/Eya2 interaction inhibition; Q15475+O00167; AlphaScreen GST-Six1/His-Eya2 binding, biochemical; stronger effect = lower value; activity change, % (no concentration beside the values); actives 0.56% (n = 360,000); AID 651725; in the data active = activity change below about -65%; inconclusive = mostly about -30% to -63%
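Compounds are tested against tagged Six1 and Eya2 proteins bridged by glutathione donor and nickel acceptor beads; after a one-hour incubation at 37 °C without light, AlphaScreen emission is recorded.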
A number is an active result; . = inactive; ? = inconclusive; / = not tested or not shown; [ ] = remark or other dose. Hits are enriched below; roughly 10% of the tested compounds scored in any of these assays. Unless noted, calls come from the whole dose curve; as a rule, active = well fitted inhibition curve with a large enough effect; inconclusive = small, poorly fitted or top-dose-only effect; inactive = no such curve, though single readings can be large or run the other way.

SMILES	BAZ2B inh	CtBP-E1A inh	HP1b binding inh	JMJD2A Tudor inh	G9a inh	Six1-Eya2 inh
CC(/C=C1\SC(=S)N(NC(=O)c2ccccc2C)C1=O)=C\c1ccccc1	?	.	?	?	28.2µM	.
Cc1coc2c(C)c3oc(=O)c(CCC(=O)NCCC(=O)O)c(C)c3cc12	50µM	.	.	?	.	.
CCC(=O)c1ccc(OCC(O)CN2CCN(c3ccccn3)CC2)cc1 (stereo not drawn)	.	.	.	.	.	.
CCOc1ccccc1-c1nc(CN2CCN(C(=O)c3ccco3)CC2)c(C)o1	.	.	.	.	.	.
COc1ccc(C(=O)NCC(c2ccc3c(c2)OCO3)N2CCN(c3ccc(F)cc3)CC2)cc1 (stereo not drawn)	.	/	.	?	.	/
O=C1N=C(N2CCN(c3ccccc3)CC2)S/C1=C/c1cccs1	.	.	.	.	.	.
CCCOc1ccc(/C=C2\SC(=S)N(CC3CCCO3)C2=O)cc1 (stereo not drawn)	?	.	?	?	3.5µM	.
O=c1[nH]cc(S(=O)(=O)Nc2ccc3c(c2)OCO3)c(=O)[nH]1	.	.	.	.	50.1µM	.
COCCCNC(=S)NNC(=S)NCCCOC	.	.	.	13µM	8.9µM	.
COC(=O)CN1C(=O)CSc2ccc(S(=O)(=O)Nc3ccc(C)c(Cl)c3)cc21	.	/	.	.	.	/
CCCNC(=O)c1ccc2c(=O)c(O)c(-c3ccc(C)cc3)[nH]c2c1	.	.	.	.	.	.
O=C(N1CCc2ccc(S(=O)(=O)N3CCN(S(=O)(=O)c4ccc5c(c4)OCCO5)CC3)cc2C1)C(F)(F)F	/	/	/	.	/	/
CCCCOC(=O)Cn1nnc2sc(-c3ccccc3)cc2c1=O	.	/	.	.	.	/
CCc1nnc(SCC(=O)Nc2ccc(N3CCOCC3)cc2)n1C	.	.	.	.	.	.
O=[N+]([O-])c1ccc(Cl)c(/C=N/n2c(-c3cccnc3)n[nH]c2=S)c1	.	/	/	/	5.62µM	/
Cc1ccc(C)c(CN2CCC(CNC(=O)C(CC(C)C)N3Cc4ccccc4C3=O)CC2)c1 (stereo not drawn)	.	/	.	.	?	/
COc1ccc(C2=NN(c3nc(C(=O)O)cs3)C(O)(C(F)(F)F)C2)c(OC)c1 (stereo not drawn)	50µM	.	.	.	.	.
N#Cc1nc(-c2ccccc2)oc1N1CCCCC1	.	.	.	.	?	.
Cc1cc2nc3ccc(=[N+](C)C)cc-3sc2cc1N	35.5µM	.	.	?	/	?
CCCCOP(=O)(OCCCC)C1(C)CC(=O)CC(C)(C)C1 (stereo not drawn)	/	.	.	.	/	.
C(#Cc1ccccc1)C[N+]1(CC#Cc2ccccc2)CCCCC1	.	.	.	45µM	.	.
Cc1ccc(C2C(C#N)=C(N)N(c3cccnc3)C3=C2C(=O)CCC3)s1 (stereo not drawn)	?	.	.	.	39.8µM	?
Cc1ccc(C(=O)NC2CCN(CC(=O)NCc3cccs3)CC2)cc1	.	.	.	.	.	.
C/C(=N/NS(=O)(=O)c1ccc(Br)cc1)c1cccc(NC(=O)C2CC2)c1	/	.	/	/	/	.
COC(=O)c1cc(NS(=O)(=O)c2cccs2)cc(NS(=O)(=O)c2cccs2)c1	.	.	.	.	.	.
SMILES	BAZ2B inh	CtBP-E1A inh	HP1b binding inh	JMJD2A Tudor inh	G9a inh	Six1-Eya2 inh
CCCCNC(=O)c1sc(=S)n2c1[nH]c(=O)c1ccccc12	50.1µM	.	.	79.4µM	?	.
Cc1cc(C)cc(-n2nnn(C3C/C(=N/NC(N)=S)C4OCC3O4)c2=S)c1 (stereo not drawn)	.	.	.	?	50.1µM	.
COc1ccc(C(=O)N/N=C(\C)c2ccc3c(c2)C2C=CCC2C(c2ccccc2)N3)cc1 (stereo not drawn)	?	.	.	?	7.9µM	.
CCOc1ccc(-n2nc3ccc(NC(=O)CC)cc3n2)cc1	.	.	.	?	35.5µM	.
CN1OC[C@@H]2CN(C(=O)Nc3ccccc3)[C@H](c3ccc(N4CCCCC4)cc3)C[C@@H]21	/	.	/	/	/	.
CC(=O)Nc1ccc(NC(=O)CC2Sc3ccccc3NC2=O)cc1 (stereo not drawn)	.	/	.	.	?	/
CCOC(=O)c1cnc2ccc(C(=O)OC)cc2c1Nc1ccccc1CC	.	/	.	.	.	/
COc1ccccc1NS(=O)(=O)c1ccc2c(c1)CCC(=O)N2	/	/	/	.	/	/
CC(C)c1ccc(Nc2nc(CC(=O)O)cs2)cc1	.	.	.	.	40µM	.
Nc1nnc(SCC(=O)Nc2cccc(F)c2)s1	.	/	.	.	.	/
Nc1c(-c2nc(-c3ccccc3Cl)no2)nnn1-c1ccccc1C(F)(F)F	.	/	.	.	.	/
O=C1C=C(c2ccccc2)C(=O)N1Nc1ccccc1	.	.	.	.	8.91µM	.
Nc1sc2c(c1C(=O)NC1CCS(=O)(=O)C1)CCC2 (stereo not drawn)	.	.	.	.[11.4 µM]	7.08µM	.
COc1ccc(NC(=O)CN2C(=O)NC3(CC(C)CC(C)(C)C3)C2=O)cc1S(=O)(=O)N1CCCCC1 (stereo not drawn)	.	.	.	.	16µM	.
CNC(CC(=O)c1ccc([N+](=O)[O-])cc1)C(Cl)(Cl)Cl (stereo not drawn)	?	.	16µM	?	4µM	.
CCCCCCCCCCCCCCCCCC(=O)OCC(O)CO (stereo not drawn)	/	/	/	/	.	/
COc1cc(/C=C2\SC(=O)N(c3cccc(Cl)c3)C2=O)cc([N+](=O)[O-])c1O	8.9µM	.	?	4µM	/	?
COc1ccc(-c2sc3cc4c(cc3c2C#CC2(N)CCCCC2)OCO4)cc1	10µM	.	.	25µM	.[0.501 µM]	.
O=S(=O)(c1ccc2c(c1)CCCN2)N1CCCC1	.	.	.	.	.[2.33 µM]	.
